# Reference: PubChem BioAssay (EPA / NIEHS)
# Inconclusive results are not listed. Activity calls are given as the source filed them. Rule for the calls, unless noted: active = hit-call score of the fitted dose curve at least 0.9, where 1 is the maximum; inconclusive = response in the unintended direction; inactive = score below 0.9.
# Experiments:
# [1] = ATG_TCF_b_cat_CIS: Attagene CIS-FACTORIAL HepG2 Assay for human T-Cell-Factor with beta-catenin (TCF/b-cat) (AID 2282965; active = hit-call score of the fitted dose curve at least 0.9, where 1 is the maximum; inactive = score below 0.9); settings: HepG2 TCF/beta-catenin cis-reporter transcription, actives raise or lower the signal
# Procedure, shortened: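 Endogenous TCF/LEF activity read as reporter transcript level via RT-PCR and capillary electrophoresis fluorescence in transfected HepG2, 24 h exposure; gain or loss of signal fitted against DMSO controls.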
# [2] = ATG_TAL_CIS: Attagene CIS-FACTORIAL HepG2 Assay for human TAL Basal Promoter (AID 2282966; active = hit-call score of the fitted dose curve at least 0.9, where 1 is the maximum; inactive = score below 0.9;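 note: background control endpoint measuring basal TAL promoter reporter mRNA not a specific factor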); settings: HepG2 Attagene cis-factorial TAL promoter reporter; actives raise or lower the signal
# Procedure, shortened: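 HepG2, transient MRTU transfection, 24 h compound exposure; RNA → oligo(dT) RT → PCR → 6-FAM primer extension → HpaI digest → CE fluorescence. Bidirectional curve fit vs DMSO. Background-control readout.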
# [3] = ATG_TGFb_CIS: Attagene CIS-FACTORIAL HepG2 Assay for human Transforming Growth Factor (TGF) (AID 2282967; active = hit-call score of the fitted dose curve at least 0.9, where 1 is the maximum; inactive = score below 0.9); settings: HepG2 Attagene CIS TGFb reporter, mRNA transcription; actives raise or lower the signal
# Procedure, shortened: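 After a 24-hour incubation with compound, transfected HepG2 cells were lysed for RNA; reporter cDNA was amplified, fluorescently end-labeled and separated by CE. DMSO served as baseline for bidirectional fits.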
# [4] = ATG_VDRE_CIS: Attagene CIS-FACTORIAL HepG2 Assay for human Vitamin D Receptor Element (VDRE) (AID 2282968; active = hit-call score of the fitted dose curve at least 0.9, where 1 is the maximum; inactive = score below 0.9); settings: HepG2 VDRE cis-reporter transcription, actives raise or lower the signal
# Procedure, shortened: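 Readout is VDRE-driven reporter mRNA reflecting endogenous factor activity in human HepG2 cells, sampled 24 h post-dose. Quantification used labelled RT-PCR products separated by capillary electrophoresis; bidirectional analysis relative to DMSO.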
# [5] = molecular target: Estrogen receptor (Homo sapiens) (UniProt P03372); assay: ATG_ERa_TRANS: Attagene TRANS-FACTORIAL HepG2 Assay for human Estrogen Receptor alpha (ERa) (AID 2282970); settings: HepG2 Attagene TRANS ERa GAL4 reporter, mRNA
# Procedure, shortened: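 Reporter mRNA induction after 24 hours, detected by fluorescent RT-PCR and capillary electrophoresis, gives the read-out. Cells are HepG2 transiently transfected with GAL4-UAS reporter transcription units responding to chimeric NR-Gal4. Activity is taken as gain of signal over DMSO baseline.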
# [6] = molecular target: X-box-binding protein 1 (Homo sapiens) (UniProt P17861); assay: ATG_Xbp1_CIS: Attagene CIS-FACTORIAL HepG2 Assay for human X-box Binding Protein 1 (XBP1) (AID 2282972; active = hit-call score of the fitted dose curve at least 0.9, where 1 is the maximum; inactive = score below 0.9); settings: HepG2 XBP1 cis-element reporter, Attagene multiplex; actives raise or lower the signal
# Procedure, shortened: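 Changes in reporter transcript abundance, read by RT-PCR and capillary electrophoresis, reflect endogenous transcription factor activity. Transfected HepG2 cells received compound for 24 hours; DMSO defined baseline for bidirectional analysis.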
# [7] = ATG_M_19_TRANS: Attagene TRANS-FACTORIAL HepG2 Assay for M19 Transcription Factor (Internal Marker) (AID 2282974); settings: HepG2 Attagene TRANS-FACTORIAL M19 internal marker reporter
# Procedure, shortened: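 Fluorescence of 6-FAM-labelled reporter cDNA fragments, separated by capillary electrophoresis, served as the readout. These derived from HepG2 cells carrying transfected GAL4-UAS reporter units after 24 h dosing, with DMSO as negative control.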
# [8] = ATG_GAL4_TRANS: Attagene TRANS-FACTORIAL HepG2 Assay for GAL4 (Internal Marker) (AID 2282976); settings: HepG2 Attagene TRANS GAL4 internal marker reporter
# Procedure, shortened: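 RT-PCR/capillary electrophoresis readout of reporter mRNA. HepG2, transient MRTU transfection (GAL4-UAS reporters), 24 h compound exposure. Background-control endpoint, positive direction vs DMSO baseline.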
# [9] = molecular target: Hepatocyte nuclear factor 4-alpha (Homo sapiens) (UniProt P41235); assay: ATG_HNF4a_TRANS: Attagene TRANS-FACTORIAL HepG2 Assay for human Hepatocyte Nuclear Factor 4 alpha (HNF4a) (AID 2282982); settings: HepG2 HNF4a transactivation reporter, mRNA readout
# Procedure, shortened: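 Activity of an exogenous HNF4a–Gal4 fusion scored as induced GAL4-UAS reporter transcripts after 24 h chemical exposure of transfected human HepG2 cells. Read-out via RT-PCR with 6-FAM labelling and capillary electrophoresis; rise over DMSO baseline.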
# [10] = molecular target: Nuclear receptor subfamily 4 group A member 2 (Homo sapiens) (UniProt P43354); assay: ATG_NURR1_TRANS: Attagene TRANS-FACTORIAL HepG2 Assay for human Nuclear Receptor Related Protein 1 (NURR1) (AID 2282985); settings: HepG2 Attagene TRANS reporter, mRNA readout
# Procedure, shortened: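 Reporter transcript induction, measured by RT-PCR with fluorescent labelling, HpaI digestion and capillary electrophoresis, after 24 hr dosing of human HepG2 cells transiently expressing an exogenous NR-Gal4 fusion with GAL4-UAS-driven reporters; DMSO as baseline.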
# [11] = molecular target: Transcriptional activator Myb (Homo sapiens) (UniProt P10242); assay: ATG_Myb_CIS: Attagene CIS-FACTORIAL HepG2 Assay for human Myeloblastosis (Myb) Proto-Oncogene Transcription Factor (AID 2282986; active = hit-call score of the fitted dose curve at least 0.9, where 1 is the maximum; inactive = score below 0.9); settings: HepG2 Attagene CIS-FACTORIAL Myb reporter transcription; actives raise or lower the signal
# Procedure, shortened: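 Reporter transcript levels, quantified by fluorescent RT-PCR and capillary electrophoresis, serve as the read-out. Transfected HepG2 cells carrying cis-promoter reporter units are dosed for 24 hours, and curves are fitted bidirectionally against DMSO controls.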
# [12] = molecular target: Oxysterols receptor LXR-beta (Homo sapiens) (UniProt P55055); assay: ATG_LXRb_TRANS: Attagene TRANS-FACTORIAL HepG2 Assay for human Liver X Receptor beta (LXRb) (AID 2282981); settings: HepG2 Attagene TRANS GAL4-LXRb reporter, mRNA
# Procedure, shortened: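 After 24 h chemical treatment of transfected HepG2 cells carrying exogenous NR-Gal4 chimeras, reporter mRNA was quantified by fluorescent RT-PCR and capillary electrophoresis; activity taken as increase over DMSO controls.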
# [13] = ATG_M_06_TRANS: Attagene TRANS-FACTORIAL HepG2 Assay for M06 Transcription Factor (Internal Marker) (AID 2282983); settings: HepG2 Attagene TRANS M06 internal marker reporter
# Procedure, shortened: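 Read-out: fluorescent reporter cDNA fragments resolved by capillary electrophoresis after RT-PCR and HpaI cut. Source cells were HepG2 carrying transfected multi-reporter GAL4 constructs, dosed 24 h. Increase over DMSO control analysed.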
# [14] = molecular target: Glucocorticoid receptor (Homo sapiens) (UniProt P04150); assay: ATG_GR_TRANS: Attagene TRANS-FACTORIAL HepG2 Assay for human Glucocorticoid Receptor (GR) (AID 2282978); settings: HepG2 Attagene TRANS GR reporter, mRNA transcription;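 note: activators score as hits since higher reporter transcript over DMSO is fitted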
# Procedure, shortened: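 Fluorescent capillary-electrophoresis quantitation of reporter mRNA is the readout, taken 24 h after dosing human HepG2 cells carrying transiently transfected GAL4-UAS reporter units activated by chimeric NR-GAL4 fusions; activity scored as induction over DMSO.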
# [15] = molecular target: Bile acid receptor (Homo sapiens) (UniProt Q96RI1); assay: ATG_FXR_TRANS: Attagene TRANS-FACTORIAL HepG2 Assay for Farnesoid X Receptor (FXR) (AID 2282979); settings: HepG2 Attagene TRANS FXR-GAL4 reporter transcription;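 note: hits raise reporter mRNA above DMSO so AC50 marks FXR activation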
# Procedure, shortened: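 Read-out: fluorescent reporter transcripts quantified by capillary electrophoresis after RT-PCR of total RNA. Source cells were HepG2 transiently carrying chimeric NR-GAL4 plus GAL4-UAS reporter units, dosed 24 h. Activity fitted upward relative to DMSO baseline.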
# [16] = molecular target: Oxysterols receptor LXR-alpha (Homo sapiens) (UniProt Q13133); assay: ATG_LXRa_TRANS: Attagene TRANS-FACTORIAL HepG2 Assay for human Liver X Receptor alpha (LXRa) (AID 2282980); settings: HepG2 Attagene TRANS reporter, LXRa transactivation
# Procedure, shortened: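 Read-out: reporter transcript levels by RT-PCR plus capillary electrophoresis, fluorescence intensity. Transiently transfected HepG2, exogenous NR-GAL4 chimera, GAL4-UAS reporters; 24 h compound exposure. Activity = increase over DMSO negative control.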
# [17] = ATG_M_32_TRANS: Attagene TRANS-FACTORIAL HepG2 Assay for M32 Transcription Factor (Internal Marker) (AID 2282984); settings: HepG2 Attagene TRANS M32 internal marker reporter
# Procedure, shortened: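 Internal background reporter in transfected HepG2: after 24 h chemical exposure, RNA reverse-transcribed, reporter cDNA amplified, fluorescently labelled and HpaI-cut, then sized by capillary electrophoresis. Gain of signal fitted against DMSO control.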
# [18] = molecular target: Estrogen-related receptor gamma (Homo sapiens) (UniProt P62508); assay: ATG_ERRg_TRANS: Attagene TRANS-FACTORIAL HepG2 Assay for human Estrogen-Related Receptor gamma (ERRg) (AID 2282977); settings: HepG2 Attagene TRANS reporter, ERRg transactivation;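 note: hits increase reporter signal over DMSO so potencies reflect activators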
# Procedure, shortened: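 Exogenous NR-Gal4 chimera activity measured as reporter transcript induction after 24 h in transiently transfected HepG2 cells. RNA reverse-transcribed, PCR-amplified, 6-FAM-labelled and resolved by capillary electrophoresis; increase over DMSO baseline.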
# Chain of Transcriptional activator Myb (Homo sapiens) (P10242 whole entry, looked up): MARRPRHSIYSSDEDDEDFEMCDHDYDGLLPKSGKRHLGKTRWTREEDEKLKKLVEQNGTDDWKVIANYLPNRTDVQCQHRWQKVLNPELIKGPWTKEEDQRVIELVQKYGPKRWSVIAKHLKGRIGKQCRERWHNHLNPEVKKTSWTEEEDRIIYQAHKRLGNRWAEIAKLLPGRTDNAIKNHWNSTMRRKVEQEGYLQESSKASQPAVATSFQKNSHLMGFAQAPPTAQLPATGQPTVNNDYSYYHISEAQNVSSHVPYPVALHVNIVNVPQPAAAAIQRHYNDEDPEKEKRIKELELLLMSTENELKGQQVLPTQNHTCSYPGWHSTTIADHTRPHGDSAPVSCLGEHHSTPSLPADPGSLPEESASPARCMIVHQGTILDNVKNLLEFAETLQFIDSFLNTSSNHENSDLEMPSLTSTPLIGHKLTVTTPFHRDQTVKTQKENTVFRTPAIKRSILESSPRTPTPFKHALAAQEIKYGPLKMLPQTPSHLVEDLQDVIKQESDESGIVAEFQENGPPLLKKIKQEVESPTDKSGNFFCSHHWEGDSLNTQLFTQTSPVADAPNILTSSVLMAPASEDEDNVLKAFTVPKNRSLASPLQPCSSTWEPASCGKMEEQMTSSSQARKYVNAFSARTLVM
# Chain of X-box-binding protein 1 (Homo sapiens) (P17861 whole entry, looked up): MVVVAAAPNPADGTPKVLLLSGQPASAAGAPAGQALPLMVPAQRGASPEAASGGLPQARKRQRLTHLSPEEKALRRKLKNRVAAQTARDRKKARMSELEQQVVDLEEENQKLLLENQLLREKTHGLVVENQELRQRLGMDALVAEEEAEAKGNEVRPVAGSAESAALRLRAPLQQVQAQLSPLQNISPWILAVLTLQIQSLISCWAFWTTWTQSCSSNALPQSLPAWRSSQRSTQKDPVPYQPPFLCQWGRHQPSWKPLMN
# Chain of Hepatocyte nuclear factor 4-alpha (Homo sapiens) (P41235 whole entry, looked up, the tested form may be a part): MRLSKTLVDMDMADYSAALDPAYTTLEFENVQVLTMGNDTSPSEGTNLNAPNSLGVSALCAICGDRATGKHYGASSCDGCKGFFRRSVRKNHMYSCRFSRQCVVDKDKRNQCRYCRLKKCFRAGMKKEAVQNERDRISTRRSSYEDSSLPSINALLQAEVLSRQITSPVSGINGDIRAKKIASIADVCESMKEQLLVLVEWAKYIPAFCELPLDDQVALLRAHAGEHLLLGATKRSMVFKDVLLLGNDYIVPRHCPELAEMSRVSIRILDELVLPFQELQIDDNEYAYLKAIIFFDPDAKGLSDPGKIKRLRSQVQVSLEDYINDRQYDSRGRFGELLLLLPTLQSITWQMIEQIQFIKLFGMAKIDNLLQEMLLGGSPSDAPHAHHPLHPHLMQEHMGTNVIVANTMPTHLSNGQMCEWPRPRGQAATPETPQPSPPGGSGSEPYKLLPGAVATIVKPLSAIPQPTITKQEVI
# Chain of Oxysterols receptor LXR-alpha (Homo sapiens) (Q13133 whole entry, looked up, the tested form may be a part): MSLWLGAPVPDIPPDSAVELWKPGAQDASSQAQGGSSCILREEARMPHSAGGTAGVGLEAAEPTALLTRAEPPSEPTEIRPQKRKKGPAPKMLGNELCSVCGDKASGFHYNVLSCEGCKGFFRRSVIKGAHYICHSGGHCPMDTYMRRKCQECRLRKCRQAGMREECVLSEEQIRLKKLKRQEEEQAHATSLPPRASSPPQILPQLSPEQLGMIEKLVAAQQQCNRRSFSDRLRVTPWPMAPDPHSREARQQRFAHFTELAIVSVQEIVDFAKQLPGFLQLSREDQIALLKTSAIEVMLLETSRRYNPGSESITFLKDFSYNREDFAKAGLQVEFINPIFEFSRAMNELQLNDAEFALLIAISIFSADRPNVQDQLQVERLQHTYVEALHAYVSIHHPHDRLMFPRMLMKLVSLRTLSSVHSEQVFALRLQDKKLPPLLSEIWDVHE
# Chain of Estrogen receptor (Homo sapiens) (P03372 whole entry, looked up, the tested form may be a part): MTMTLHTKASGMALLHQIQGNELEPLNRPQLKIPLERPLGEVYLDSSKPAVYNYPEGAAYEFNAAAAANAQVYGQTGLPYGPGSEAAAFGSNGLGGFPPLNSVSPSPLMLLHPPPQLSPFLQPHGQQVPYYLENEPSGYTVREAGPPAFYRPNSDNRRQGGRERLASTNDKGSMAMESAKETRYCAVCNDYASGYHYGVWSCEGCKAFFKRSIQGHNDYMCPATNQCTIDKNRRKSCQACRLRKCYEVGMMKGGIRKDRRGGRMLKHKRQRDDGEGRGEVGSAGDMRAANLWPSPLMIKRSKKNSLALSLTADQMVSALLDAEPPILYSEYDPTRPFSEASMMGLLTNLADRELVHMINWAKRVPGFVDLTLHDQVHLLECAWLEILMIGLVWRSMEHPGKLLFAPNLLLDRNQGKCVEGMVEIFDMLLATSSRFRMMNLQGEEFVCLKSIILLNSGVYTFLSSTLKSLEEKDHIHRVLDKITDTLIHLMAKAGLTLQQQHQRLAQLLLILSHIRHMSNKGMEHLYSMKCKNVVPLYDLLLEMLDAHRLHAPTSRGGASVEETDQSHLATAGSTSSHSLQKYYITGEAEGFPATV
# Chain of Nuclear receptor subfamily 4 group A member 2 (Homo sapiens) (P43354 whole entry, looked up, the tested form may be a part): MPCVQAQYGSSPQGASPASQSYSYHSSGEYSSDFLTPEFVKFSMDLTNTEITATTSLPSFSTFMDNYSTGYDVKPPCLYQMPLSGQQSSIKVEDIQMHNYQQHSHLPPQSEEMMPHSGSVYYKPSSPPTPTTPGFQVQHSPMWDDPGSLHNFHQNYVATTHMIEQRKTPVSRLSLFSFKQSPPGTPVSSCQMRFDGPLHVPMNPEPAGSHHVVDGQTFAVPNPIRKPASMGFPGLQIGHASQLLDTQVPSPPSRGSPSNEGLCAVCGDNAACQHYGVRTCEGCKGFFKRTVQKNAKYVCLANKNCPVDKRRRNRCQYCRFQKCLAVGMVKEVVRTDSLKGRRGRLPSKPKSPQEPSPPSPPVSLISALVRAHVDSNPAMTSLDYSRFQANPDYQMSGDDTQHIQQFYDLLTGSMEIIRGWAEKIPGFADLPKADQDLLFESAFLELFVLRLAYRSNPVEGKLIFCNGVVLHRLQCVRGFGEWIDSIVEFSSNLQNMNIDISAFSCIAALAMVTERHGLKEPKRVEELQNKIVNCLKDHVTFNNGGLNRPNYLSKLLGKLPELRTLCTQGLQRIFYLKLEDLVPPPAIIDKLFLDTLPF
# Chain of Oxysterols receptor LXR-beta (Homo sapiens) (P55055 whole entry, looked up, the tested form may be a part): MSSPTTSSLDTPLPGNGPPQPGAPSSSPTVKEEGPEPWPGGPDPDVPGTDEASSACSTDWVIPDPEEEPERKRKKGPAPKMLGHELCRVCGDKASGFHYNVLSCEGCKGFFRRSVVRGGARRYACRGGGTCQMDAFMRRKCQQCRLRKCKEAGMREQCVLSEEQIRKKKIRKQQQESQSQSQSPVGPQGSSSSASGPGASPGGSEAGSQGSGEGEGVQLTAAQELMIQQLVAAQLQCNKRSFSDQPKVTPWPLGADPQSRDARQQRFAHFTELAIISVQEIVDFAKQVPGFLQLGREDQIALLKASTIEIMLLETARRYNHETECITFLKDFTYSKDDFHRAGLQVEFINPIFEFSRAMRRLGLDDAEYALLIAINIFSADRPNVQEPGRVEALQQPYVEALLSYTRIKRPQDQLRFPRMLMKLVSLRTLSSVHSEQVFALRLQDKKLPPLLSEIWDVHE
# Chain of Bile acid receptor (Homo sapiens) (Q96RI1 whole entry, looked up, the tested form may be a part): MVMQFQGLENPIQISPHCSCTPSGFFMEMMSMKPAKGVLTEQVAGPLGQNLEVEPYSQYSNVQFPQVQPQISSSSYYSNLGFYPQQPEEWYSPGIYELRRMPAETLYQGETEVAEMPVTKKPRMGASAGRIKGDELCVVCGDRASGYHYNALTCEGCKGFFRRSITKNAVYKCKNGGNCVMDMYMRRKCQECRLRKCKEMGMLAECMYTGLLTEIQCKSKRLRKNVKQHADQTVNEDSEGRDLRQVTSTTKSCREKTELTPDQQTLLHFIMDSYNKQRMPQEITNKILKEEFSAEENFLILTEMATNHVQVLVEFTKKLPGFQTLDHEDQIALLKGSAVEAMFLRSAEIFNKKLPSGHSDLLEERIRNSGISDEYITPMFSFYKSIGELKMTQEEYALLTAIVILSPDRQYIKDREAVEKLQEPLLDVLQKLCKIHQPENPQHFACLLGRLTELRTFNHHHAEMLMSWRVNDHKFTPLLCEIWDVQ
# Chain of Glucocorticoid receptor (Homo sapiens) (P04150 whole entry, looked up, the tested form may be a part): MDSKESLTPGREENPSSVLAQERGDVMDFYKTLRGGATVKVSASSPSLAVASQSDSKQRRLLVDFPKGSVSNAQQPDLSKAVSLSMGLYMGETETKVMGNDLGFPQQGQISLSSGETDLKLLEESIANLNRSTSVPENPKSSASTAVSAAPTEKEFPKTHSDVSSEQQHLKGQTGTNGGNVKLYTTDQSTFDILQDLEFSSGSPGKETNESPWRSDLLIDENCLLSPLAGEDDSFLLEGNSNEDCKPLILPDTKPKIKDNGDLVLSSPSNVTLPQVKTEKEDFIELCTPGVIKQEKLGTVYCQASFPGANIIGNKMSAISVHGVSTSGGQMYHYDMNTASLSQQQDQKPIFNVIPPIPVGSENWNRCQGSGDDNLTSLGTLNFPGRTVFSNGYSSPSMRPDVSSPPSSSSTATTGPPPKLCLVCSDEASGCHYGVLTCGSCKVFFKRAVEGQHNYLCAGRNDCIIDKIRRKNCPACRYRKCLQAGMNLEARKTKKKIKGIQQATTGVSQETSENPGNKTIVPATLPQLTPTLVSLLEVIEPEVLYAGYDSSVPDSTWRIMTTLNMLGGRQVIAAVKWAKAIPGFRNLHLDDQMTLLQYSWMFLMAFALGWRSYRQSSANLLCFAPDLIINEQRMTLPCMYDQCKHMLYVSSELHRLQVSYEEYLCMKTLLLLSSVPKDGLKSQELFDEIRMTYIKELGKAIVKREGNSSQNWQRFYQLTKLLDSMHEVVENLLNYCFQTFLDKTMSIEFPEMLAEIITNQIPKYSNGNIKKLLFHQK
structure (smiles),measurement,setting,value
C=C(C)C(=O)OCCN(C)C,outcome,[1],inactive
same,outcome,[2],inactive
same,outcome,[3],inactive
same,outcome,[4],inactive
same,outcome,[5],inactive
same,outcome,[6],inactive
same,outcome,[7],inactive
same,outcome,[8],inactive
same,outcome,[9],inactive
same,outcome,[10],inactive
same,outcome,[11],inactive
COc1ccc(C(C)=O)cc1,outcome,[1],inactive
same,outcome,[2],inactive
same,outcome,[3],inactive
same,outcome,[4],inactive
same,outcome,[5],inactive
same,outcome,[6],inactive
same,outcome,[7],inactive
same,outcome,[12],inactive
same,outcome,[10],inactive
same,outcome,[11],inactive
c1ccc(Cc2ccccc2)cc1,outcome,[1],inactive
same,outcome,[2],inactive
same,outcome,[3],inactive
same,outcome,[4],inactive
same,outcome,[5],inactive
same,outcome,[6],inactive
same,outcome,[7],inactive
same,outcome,[12],inactive
same,outcome,[9],inactive
same,outcome,[13],inactive
same,outcome,[10],inactive
same,outcome,[11],inactive
O=C1OC2(c3ccc(O)cc3Oc3cc(O)ccc32)c2ccccc21,outcome,[1],inactive
same,outcome,[2],inactive
same,outcome,[3],inactive
same,outcome,[4],inactive
same,AC50,[5],27.7 µM (active)
same,outcome,[6],inactive
same,outcome,[7],inactive
same,outcome,[14],inactive
same,outcome,[15],inactive
same,outcome,[16],inactive
same,outcome,[9],inactive
same,outcome,[13],inactive
same,outcome,[11],inactive
C=C1CC[C@H]2O[C@]2(C)CC[C@@H]2[C@@H]1CC2(C)C,outcome,[1],inactive
same,outcome,[2],inactive
same,outcome,[3],inactive
same,outcome,[4],inactive
same,outcome,[5],inactive
same,outcome,[6],inactive
same,outcome,[7],inactive
same,outcome,[14],inactive
same,outcome,[15],inactive
same,outcome,[16],inactive
same,outcome,[12],inactive
same,outcome,[17],inactive
same,outcome,[10],inactive
same,outcome,[11],inactive
COc1ccccc1O,outcome,[1],inactive
same,outcome,[2],inactive
same,outcome,[3],inactive
same,outcome,[4],inactive
same,outcome,[5],inactive
same,outcome,[6],inactive
same,outcome,[7],inactive
same,outcome,[8],inactive
same,outcome,[14],inactive
same,outcome,[15],inactive
same,outcome,[16],inactive
same,outcome,[12],inactive
same,outcome,[11],inactive
COC(=O)C(C)Oc1ccc(Oc2ncc(C(F)(F)F)cc2Cl)cc1 (centres undefined),outcome,[1],inactive
same,outcome,[2],inactive
same,AC50,[3],133 µM (active)
same,AC50,[4],42.8 µM (active)
same,outcome,[5],inactive
same,outcome,[6],inactive
same,outcome,[8],inactive
same,outcome,[18],inactive
same,outcome,[16],inactive
same,outcome,[12],inactive
same,outcome,[9],inactive
same,outcome,[13],inactive
same,outcome,[17],inactive
same,outcome,[10],inactive
same,outcome,[11],inactive
CCCCCCCCCC(=O)OCC,outcome,[1],inactive
same,outcome,[2],inactive
same,outcome,[3],inactive
same,AC50,[4],44.1 µM (active)
same,outcome,[5],inactive
same,outcome,[6],inactive
same,outcome,[8],inactive
same,outcome,[13],inactive
same,outcome,[10],inactive
same,outcome,[11],inactive
COC(=O)c1cccc(C(=O)OC)c1,outcome,[1],inactive
same,outcome,[2],inactive
same,outcome,[3],inactive
same,outcome,[4],inactive
same,outcome,[5],inactive
same,outcome,[6],inactive
same,outcome,[7],inactive
same,outcome,[8],inactive
same,outcome,[16],inactive
same,outcome,[17],inactive
same,outcome,[11],inactive
